Inconclusive results are not listed. Active and inactive are the calls of the source. Unless noted, calls follow the shape of the dose curve; as a rule, active = well fitted curve in the direction sought with a large enough effect; inconclusive = small, poorly fitted or top-dose-only effect, or another doubt; inactive = no such curve, though single readings can be large; an effect the other way counts as inactive or inconclusive.
Legend:
[1] = qHTS for Inhibitors of Plasmodium falciparum (DD2) proliferation (AID 504314);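 also: parasite DNA measured by SYBR Green fluorescence after red cell lysis; plate controls were DMSO vehicle for no effect and artemisinin wells for full effect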
How it was run: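 Quantitative HTS growth inhibition: SYBR Green I binding to parasite DNA after 72 h drug exposure of infected erythrocytes (0.3% parasitemia, 2.5% hematocrit). Signals normalized per plate to inhibitor and vehicle wells.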

[2] = qHTS for Inhibitors of Plasmodium falciparum (GB4) proliferation (AID 504315);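 also: 0% = DMSO vehicle and -100% = 0.29 µM artemisinin control; nearly all actives have a fitted effect of over 50% in size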
How it was run: (§1)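 Erythrocytes infected with P. falciparum line (0.3% parasitemia, 2.5% hematocrit final) incubated with compounds 72 h at 37 °C, 5% CO2; SYBR Green lysis buffer added, fluorescence read next day. Normalized to 0.29 uM artemisinin and DMSO.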

[3] = qHTS for Inhibitors of Plasmodium falciparum (HB3) proliferation (AID 504318);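 also: 0% = DMSO vehicle and -100% = artemisinin control; nearly all actives have a fitted effect of over 60% in size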
How it was run: as §1

[4] = qHTS for Inhibitors of Plasmodium falciparum (CP250) proliferation (AID 504320);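 also: plate controls were DMSO vehicle for no effect and 0.29 µM artemisinin control for full effect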
How it was run: as §1

[5] = molecular target: Atrial natriuretic peptide receptor 1 (Homo sapiens) (UniProt P16066); experiment: Natriuretic polypeptide receptor (hNpr1) antagonism - Pilot CMLD screen (AID 1347052; calls by dose curve;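 also: HEK293 cells with hNpr1 stimulated by hNppA peptide at 0.1 nM; cGMP level read as GloSensor luciferase luminescence after agonist stimulation; series mostly up to about 9.2 µM; % is scaled to controls: 0 for no effect and ±100 for the full control effect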)
Sequence of Atrial natriuretic peptide receptor 1 (Homo sapiens) (P16066 whole entry, looked up): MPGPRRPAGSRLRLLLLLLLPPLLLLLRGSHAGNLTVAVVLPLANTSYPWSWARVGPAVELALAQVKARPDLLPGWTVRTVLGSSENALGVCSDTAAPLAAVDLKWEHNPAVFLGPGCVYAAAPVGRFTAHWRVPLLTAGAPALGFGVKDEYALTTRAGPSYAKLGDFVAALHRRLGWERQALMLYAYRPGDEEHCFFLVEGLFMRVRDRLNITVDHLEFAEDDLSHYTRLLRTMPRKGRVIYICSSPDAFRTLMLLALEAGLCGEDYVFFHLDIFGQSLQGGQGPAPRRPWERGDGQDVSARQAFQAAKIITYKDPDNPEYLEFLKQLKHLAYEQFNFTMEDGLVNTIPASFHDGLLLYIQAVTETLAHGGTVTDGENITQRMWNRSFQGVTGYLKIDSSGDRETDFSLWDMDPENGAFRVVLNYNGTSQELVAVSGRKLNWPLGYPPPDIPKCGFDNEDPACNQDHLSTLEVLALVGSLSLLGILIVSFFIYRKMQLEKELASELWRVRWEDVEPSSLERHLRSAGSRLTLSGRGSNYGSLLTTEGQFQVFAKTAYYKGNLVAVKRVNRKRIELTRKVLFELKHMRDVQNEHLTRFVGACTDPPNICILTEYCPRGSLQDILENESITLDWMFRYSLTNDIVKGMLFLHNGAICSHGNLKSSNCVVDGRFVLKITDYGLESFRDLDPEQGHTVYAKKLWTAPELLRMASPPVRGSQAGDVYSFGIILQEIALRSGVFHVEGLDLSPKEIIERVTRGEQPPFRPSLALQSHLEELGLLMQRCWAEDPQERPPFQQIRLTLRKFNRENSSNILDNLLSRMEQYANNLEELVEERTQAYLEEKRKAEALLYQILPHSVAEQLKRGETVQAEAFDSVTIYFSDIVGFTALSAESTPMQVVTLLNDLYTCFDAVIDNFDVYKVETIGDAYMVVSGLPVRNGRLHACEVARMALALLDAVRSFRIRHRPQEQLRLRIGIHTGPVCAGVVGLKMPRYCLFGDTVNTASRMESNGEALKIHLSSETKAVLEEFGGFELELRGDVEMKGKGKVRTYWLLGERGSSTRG

[6] = molecular target: Cytochrome P450 3A4 (Homo sapiens) (UniProt P08684); experiment: qHTS Assay for Activators of Cytochrome P450 3A4 (AID 885); also: nearly all actives have a fitted effect of over 65% in size
Sequence of Cytochrome P450 3A4 (Homo sapiens) (P08684 whole entry, looked up): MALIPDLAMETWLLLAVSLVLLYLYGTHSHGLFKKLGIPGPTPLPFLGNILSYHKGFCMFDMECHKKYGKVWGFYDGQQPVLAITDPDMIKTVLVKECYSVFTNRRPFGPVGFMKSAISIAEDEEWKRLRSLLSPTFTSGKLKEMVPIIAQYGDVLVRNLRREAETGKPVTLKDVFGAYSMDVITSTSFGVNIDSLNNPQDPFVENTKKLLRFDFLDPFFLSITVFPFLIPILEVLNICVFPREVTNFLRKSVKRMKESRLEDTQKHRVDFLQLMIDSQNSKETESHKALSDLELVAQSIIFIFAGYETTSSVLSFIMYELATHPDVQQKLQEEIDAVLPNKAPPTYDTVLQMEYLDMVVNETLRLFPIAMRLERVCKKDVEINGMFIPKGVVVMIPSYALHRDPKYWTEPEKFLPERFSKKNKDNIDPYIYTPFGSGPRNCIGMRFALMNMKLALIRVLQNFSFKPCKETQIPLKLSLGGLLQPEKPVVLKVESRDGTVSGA
How it was run: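 Steps: enzyme/substrate mix dispensed; compound added, 10 min RT; NADPH regeneration solution added, 60 min RT; luciferin detection buffer stops reaction; 20 min later luminescence measured.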

C=CC[C@@H]1C=C[C@@H](OC(=O)OCC)[C@@H](COC(=O)OCC)O1
inactive: Potency [1] | Potency [2] | Potency [3] | Potency [4] | Potency [5]

COC(=O)C1(C(=O)OC)C[C@@H]2CON=C2[C@@H]1c1ccccc1
inactive: Potency [1] | Potency [2] | Potency [3] | Potency [4] | Potency [5]

CCN1C(=NCc2cc(OC)c(OC)c(OC)c2)NC(c2ccccc2)C(C(=O)OC)=C1C (stereo not given)
inactive: Potency [1] | Potency [2] | Potency [3] | Potency [4] | Potency [5]

COC(=O)C1=C(C(=O)OC)[C@@H]2N(C)c3ccccc3[C@@]23C[C@@H](C(=O)OC)N(C(=O)c2ccco2)C3=N1
inactive: Potency [1] | Potency [2] | Potency [3] | Potency [4] | Potency [5]

COC(=O)C[C@H]1c2ccccc2[C@@H]2C(=C[C@@H](C)[C@H]3C(=O)NC(=O)[C@H]32)N1C(=O)OC
inactive: Potency [1] | Potency [2] | Potency [3] | Potency [4] | Potency [5]

CC[C@H](C)[C@@H](NC(=O)O[C@@H]1C(=O)c2cc(OC)ccc2O[C@H]1c1ccc(OC)c(Br)c1)C(=O)OC
inactive: Potency [1] | Potency [2] | Potency [3] | Potency [4] | Potency [5]

COc1ccc(COC(=O)NN=C2C[C@@H](O)[C@@H](O)[C@@H]3[C@H]4C(=O)N(Cc5ccccc5)C(=O)[C@@H]4CC[C@@H]23)cc1
inactive: Potency [1] | Potency [2] | Potency [4] | Potency [5]

CC1=C[C@@H](C)O[C@@]2(C1)C(=O)Nc1cccc(Br)c12
inactive: Potency [1] | Potency [2] | Potency [4] | Potency [5]

CC(CCN1CCCc2nc(C)c(C)cc21)=NOC[C@@H](O)[C@H]1O[C@@H]2OC(C)(C)O[C@H]2[C@@H]1O
inactive: Potency [1] | Potency [2] | Potency [4] | Potency [5]

CC(C)OC(=O)[C@H](C)NC(=O)N1CCc2nc(-c3ccccc3)c3c(c2C1)CO[C@@H](C)C3
inactive: Potency [1] | Potency [2] | Potency [4] | Potency [5]

C=CCN1C(=O)CC[C@@]23C1=NC(C(=O)OC)=C(C(=O)OC)[C@@H]2N(CC#CC)c1ccccc13
inactive: Potency [1] | Potency [2] | Potency [4] | Potency [5]

CCN1C(=O)[C@@H]2[C@H]3[C@H](O)[C@H](O)CC(=NOC[C@H]4O[C@H](c5ccccc5)C=C[C@H]4Oc4ccc(OC)cc4)[C@@H]3CC[C@H]2C1=O
inactive: Potency [1] | Potency [2] | Potency [4] | Potency [5]

C=CCN1c2ccccc2[C@]23CCC(=O)N(CCCOC(C)C)C2=NC(C(=O)OC)=C(C(=O)OC)[C@H]13
inactive: Potency [1] | Potency [2] | Potency [4] | Potency [5]

COc1ccc(O[C@H]2C=C[C@@H](c3ccccc3)O[C@H]2CON=C[C@@H](C)[C@H](OCc2ccccc2)C(C)C)cc1
inactive: Potency [1] | Potency [2] | Potency [4] | Potency [5]

COC(=O)CC=C1c2ccccc2C[C@H](OC)[C@@H]1C
inactive: Potency [1] | Potency [2] | Potency [4] | Potency [5]

O=C1Nc2cccc(Br)c2[C@@]12O[C@H](COc1ccccc1)CC1=CCC[C@H]12
inactive: Potency [1] | Potency [2] | Potency [4] | Potency [5]

C[C@H]1[C@@H](C(=O)N2CCCC2)CC(=O)C(=NOCc2ccccc2)C[C@H]1c1ccccc1
inactive: Potency [1] | Potency [2] | Potency [4] | Potency [5]

CCCNC(=O)OC[C@H]1O[C@H](CCON=C2C[C@@H](O)[C@@H](O)[C@@H]3[C@H]4C(=O)N(CC)C(=O)[C@@H]4CC[C@H]23)C=C[C@H]1Oc1ccc(OC)cc1
inactive: Potency [1] | Potency [2] | Potency [4] | Potency [5]

C=CCNC(=O)[C@H]1C=C(OC)C(=O)C[C@H]2c3ccccc3C[C@]12C
inactive: Potency [1] | Potency [2] | Potency [4] | Potency [5]

CC(CCN1CCCCc2nc(C)c(C)cc21)=NO[C@H](C)c1cn([C@H](CO)Cc2ccccc2)nn1
inactive: Potency [1] | Potency [2] | Potency [4] | Potency [5]

CC1(OC(=O)c2ccc(Cl)nc2)C(=O)Cc2cc(-c3ccsc3)ncc2C1=O (stereo not given)
inactive: activity, negative = inhibition [1] -1.5% [at 1.12 µM] | Potency [2] | Potency [4] | Potency [5]

COc1ccc(C=CNC(=O)Cc2ccc(OC)c(OC)c2)cc1
inactive: Potency [1] | Potency [2] | Potency [4] | Potency [5]

CC(C)CON=C1C[C@@H](O)[C@@H](O)[C@@H]2[C@H]3C(=O)N(Cc4ccc5c(c4)OCO5)C(=O)[C@@H]3CC[C@@H]12
inactive: Potency [1] | Potency [2] | Potency [4] | Potency [5]

COc1ccc(O[C@H]2C=C[C@@H](c3ccccc3)O[C@H]2COC(=O)NCc2cccc3ccccc23)cc1
inactive: Potency [1] | Potency [2] | Potency [4] | Potency [5]

COc1ccc(C=CNC(=O)c2ccc(OC)cc2)cc1
inactive: Potency [1] | Potency [2] | Potency [4] | Potency [5]

Cc1ccc2[nH]c3nc(CCCn4ccnc4-c4ccccc4)nnc3c2c1
inactive: activity change, positive = activation [6] -50.4% [at 11.4 µM] | Potency [1] | Potency [2] | Potency [3] | Potency [5]

CCN1C(=O)N(S(=O)(=O)C(F)(F)F)C(c2ccccc2)C(C(=O)OC)=C1C (stereo not given)
inactive: Potency [1] | Potency [2] | Potency [4] | Potency [5]
